Laboratory results: the supplement of paper PMC6089552
Among all 3,200 compounds or so, about 300 (9.4%) showed activity. Only a selection was taken, and actives are over-represented in it overall.

System: A673/TR/shEF
Assay: cell viability (LOESS-normalised, relative to median of negative controls) (log2 ratio); higher = more viable cells (less compound effect), active = hit call of the paper (over 3 MAD below the median)
Conditions: treatment time: 72 h
How it was run: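 A673/TR/shEF Ewing sarcoma cells (1,500 per well, 384-well plates) were grown with or without doxycycline to induce EWS-FLI1 shRNA knockdown, starting 24 h before compounds. Library compounds at two or more concentrations, with DMSO controls, were added for three days. Cell viability was read by CellTiter-Glo luminescence on an Envision reader, then LOESS-corrected per plate, divided by the median of negative controls and log2-transformed. Hits were wells at least three median absolute deviations from the median of all screened wells.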

[1] = 0.25 µM, library screen: screen1, EWS-FLI1 expression: high (no doxycycline)
[2] = 0.25 µM, library screen: screen1, EWS-FLI1 expression: low (doxycycline-induced shRNA knockdown)
[3] = 2.5 µM, library screen: screen1, EWS-FLI1 expression: high (no doxycycline)
[4] = 2.5 µM, library screen: screen1, EWS-FLI1 expression: low (doxycycline-induced shRNA knockdown)
[5] = 0.25 µM, library screen: screen2, EWS-FLI1 expression: high (no doxycycline)
[6] = 0.25 µM, library screen: screen2, EWS-FLI1 expression: low (doxycycline-induced shRNA knockdown)
[7] = 2.5 µM, library screen: screen2, EWS-FLI1 expression: high (no doxycycline)
[8] = 2.5 µM, library screen: screen2, EWS-FLI1 expression: low (doxycycline-induced shRNA knockdown)
[9] = 0.103 µM, library screen: screen3, EWS-FLI1 expression: high (no doxycycline)
[10] = 0.103 µM, library screen: screen3, EWS-FLI1 expression: low (doxycycline-induced shRNA knockdown)
[11] = 0.308 µM, library screen: screen3, EWS-FLI1 expression: high (no doxycycline)
[12] = 0.308 µM, library screen: screen3, EWS-FLI1 expression: low (doxycycline-induced shRNA knockdown)
[13] = 0.926 µM, library screen: screen3, EWS-FLI1 expression: high (no doxycycline)
[14] = 0.926 µM, library screen: screen3, EWS-FLI1 expression: low (doxycycline-induced shRNA knockdown)
[15] = 2.8 µM, library screen: screen3, EWS-FLI1 expression: high (no doxycycline)
[16] = 2.8 µM, library screen: screen3, EWS-FLI1 expression: low (doxycycline-induced shRNA knockdown)
[17] = 8.3 µM, library screen: screen3, EWS-FLI1 expression: high (no doxycycline)
[18] = 8.3 µM, library screen: screen3, EWS-FLI1 expression: low (doxycycline-induced shRNA knockdown)
[19] = 25 µM, library screen: screen3, EWS-FLI1 expression: high (no doxycycline)
[20] = 25 µM, library screen: screen3, EWS-FLI1 expression: low (doxycycline-induced shRNA knockdown)
[21] = 0.025 µM, library screen: screen1, EWS-FLI1 expression: high (no doxycycline)
[22] = 0.025 µM, library screen: screen1, EWS-FLI1 expression: low (doxycycline-induced shRNA knockdown)
[23] = 25 µM, library screen: screen1, EWS-FLI1 expression: high (no doxycycline)
[24] = 25 µM, library screen: screen1, EWS-FLI1 expression: low (doxycycline-induced shRNA knockdown)

Measured: cell viability (log2)

CC1Cc2ccccc2N1C(=S)Nc1ccc2nccnc2c1 (centres undefined)
inactive: [1] 0.139 | [2] 0.113 | [3] 0.133 | [4] 0.0139

CC[C@H](C)C(=O)O[C@H]1C[C@@H](C)C=C2C=C[C@H](C)[C@H](CC[C@@H]3C[C@@H](O)CC(=O)O3)[C@H]21
inactive: [1] 0.0174 | [2] -0.0358 | [3] 0.109 | [4] 0.0431

CC[C@H](C)C(=O)O[C@H]1CCC=C2C=C[C@H](C)[C@H](CC[C@@H]3C[C@@H](O)CC(=O)O3)[C@H]21
inactive: [1] 0.147 | [2] 0.00215 | [5] 0.167 | [6] 0.108 | [3] 0.0603 | [4] -0.0998 | [7] 0.145 | [8] 0.0674

CCC(C)(C)C(=O)O[C@H]1C[C@@H](C)C=C2C=C[C@H](C)[C@H](CC[C@@H]3C[C@@H](O)CC(=O)O3)[C@H]21
active: [19] -1.27 | [20] -1.32
inactive: [9] 0.14 | [10] 0.05 | [1] 0.0551 | [2] -0.0746 | [11] 0.153 | [12] 0.105 | [13] 0.0408 | [14] 0.0447 | [3] 0.0209 | [4] -0.321 | [15] 0.107 | [16] -0.0366 | [17] -0.0829 | [18] -0.13

COCCn1c2c([n+](Cc3cnccn3)c1C)C(=O)c1ccccc1C2=O
active: [9] -3.94 | [10] -2.36 | [11] -3.88 | [12] -4.02 | [13] -3.96 | [14] -4.06 | [15] -4.31 | [16] -4.17 | [17] -4.31 | [18] -4.28 | [19] -4.31 | [20] -4.3

CC(=O)OCC(=O)[C@@]1(O)CC[C@H]2[C@@H]3CC[C@@H]4C[C@H](O)CC[C@]4(C)[C@H]3C(=O)C[C@@]21C
inactive: [1] 0.128 | [2] 0.0697 | [3] 0.109 | [4] -0.0114

COc1ccc(-c2cc(=O)c3ccccc3o2)cc1OC
inactive: [1] -0.0122 | [2] 0.00789 | [3] 0.068 | [4] 0.128

C=CC(C1=CC(=O)C(OC)=CC1=O)c1ccc(OC)cc1 (centres undefined)
inactive: [1] 0.133 | [2] 0.135 | [3] 0.157 | [4] 0.265

C=C[C@@H](C1=CC(=O)C(OC)=C(OC)C1=O)c1ccccc1
active: [1] -0.165
inactive: [2] 0.026 | [3] -0.00361 | [4] 0.0945

C=CC(C1=CC(=O)C(OC)=CC1=O)c1ccccc1 (centres undefined)
inactive: [1] 0.0774 | [2] 0.000535 | [3] 0.158 | [4] 0.101

COc1ccc(C2C3=C(CC(C)(C)CC3=O)OC3=C2C(=O)CC(C)(C)C3)cc1[N+](=O)[O-]
inactive: [1] 0.06 | [2] 0.0112 | [3] 0.134 | [4] -0.00188

CC1=C(O)C(=O)C(C(C)C)CC1 (centres undefined)
inactive: [1] 0.0674 | [2] 0.0473 | [3] 0.0636 | [4] 0.0767

COc1ccc(C2CC(=O)c3c(OC)cc(O)cc3O2)cc1 (centres undefined)
inactive: [1] 0.0309 | [2] -0.00204 | [3] -0.0215 | [4] 0.0561

CC1=C2[C@H]3OC(=O)[C@@H](C)[C@@H]3[C@@H](O)C[C@@]2(C)C=CC1=O
inactive: [1] 0.026 | [2] 0.0292 | [3] 0.113 | [4] 0.0749

CC(C)[C@@H](C)C=C[C@@H](C)[C@H]1CC[C@H]2C3=CCC4CC(=O)CC[C@]4(C)[C@H]3CC[C@]12C (some centres undefined)
inactive: [1] 0.0656 | [2] 0.0592 | [3] 0.126 | [4] 0.0808

C[C@@H]1C/C=C/C=C/C=C/C=C/[C@H](OC2O[C@H](C)[C@@H](O)[C@H](N)[C@@H]2O)C[C@@H]2O[C@](O)(C[C@@H](O)C[C@H]3O[C@@H]3/C=C/C(=O)O1)C[C@H](O)[C@H]2C(=O)O (some centres undefined)
inactive: [9] 0.0488 | [10] 0.0464 | [11] 0.0456 | [12] 0.0497 | [13] 0.0317 | [14] 0.0938 | [15] 0.0554 | [16] 0.0621 | [17] 0.0808 | [18] 0.0825 | [19] 0.128 | [20] 0.0916

CCCCCCCCCCCCCCCC(=O)C1=C(O)[C@@H](CO)OC1=O
inactive: [21] 0.213 | [22] 0.0909 | [1] 0.235 | [2] 0.112 | [4] 0.0271 | [24] -0.135
active: [3] -0.362 | [23] -0.293

CCCCCCCCCCCCCCCC(=O)NCCO
inactive: [5] 0.109 | [6] 0.0709 | [7] 0.0624 | [8] 0.0396

N#C/C(=C\c1cccc(Cl)c1)c1nc2ccccc2[nH]1
inactive: [1] 0.153 | [2] 0.256 | [3] 0.247 | [4] 0.148

CC(COc1ccccc1)NC(C)C(O)c1ccc(O)cc1 (centres undefined)
inactive: [1] 0.163 | [2] 0.0434 | [3] 0.178 | [4] 0.141

Oc1ccc(OCc2ccccc2)cc1
active: [15] -0.186 | [19] -0.212
inactive: [9] 0.123 | [10] -0.0268 | [11] 0.0306 | [12] 0.0601 | [13] 0.0336 | [14] -0.0221 | [16] 0.0872 | [17] -0.00746 | [18] 0.0842 | [20] 0.0776

O=C(OCc1ccccc1)c1ccccc1
inactive: [1] 0.0522 | [2] 0.0983 | [3] 0.0811 | [4] 0.112

C=C1CCC2OC2(C)CCC2C1CC2(C)C (centres undefined)
inactive: [1] 0.0308 | [2] 0.0474 | [3] 0.104 | [4] 0.0209

COc1ccc2c(c1OC)C(=O)O[C@H]2[C@@H]1c2ccccc2CCN1C
inactive: [1] 0.0344 | [2] 0.0398 | [3] 0.0365 | [4] -0.0658

CCC(C)C(NC)C(=O)O (centres undefined)
inactive: [1] 0.07 | [2] 0.0975 | [3] 0.13 | [4] -0.0496

COc1cccc(NC(=O)/C=C/c2ccc(Cl)cc2)c1
inactive: [5] 0.303 | [6] 0.124 | [7] 0.272 | [8] 0.108

COc1ccc(S(=O)(=O)N(CCO)c2ccccc2CN(C)C/C=C/c2ccc(Cl)cc2)cc1
inactive: [21] 0.202 | [22] -0.0138 | [1] 0.226 | [2] 0.0804 | [4] -0.0574
active: [3] -0.284 | [23] -1.32 | [24] -0.531

CC(=O)OCC(OC(C)=O)C(OC(C)=O)C(OC(C)=O)C(OC(C)=O)C(COC(C)=O)OC(C)=O (centres undefined)
inactive: [1] 0.1 | [2] 0.086 | [3] 0.176 | [4] -0.0056

CCn1cc(C(=O)O)c(=O)c2ccc(Cc3ccccc3)nc21
inactive: [5] 0.215 | [6] 0.061 | [7] 0.162 | [8] 0.124

COc1cc(CN2CCN(Cc3ccc([N+](=O)[O-])cc3)CC2)c([N+](=O)[O-])cc1OC
inactive: [1] 0.132 | [2] 0.09 | [3] 0.0515 | [4] 0.104

CC1(C)C[C@@H]2C(=O)CC[C@@H]3O[C@]3(C)CC[C@H]21
inactive: [1] 0.14 | [2] 0.0852 | [3] 0.132 | [4] 0.0776

CC1=C2C(=CO[C@H](C)[C@H]2C)C(=O)C(C(=O)O)=C1O
inactive: [1] 0.0243 | [2] 0.0421 | [3] 0.12 | [4] 0.0982

COc1ccc2nc([S@@+]([O-])Cc3ncc(C)c(OC)c3C)[nH]c2c1
inactive: [9] 0.0353 | [10] -0.0468 | [11] 0.00454 | [12] 2e-05 | [13] -0.0308 | [14] -0.0128 | [15] -0.0416 | [16] 0.00305 | [17] 0.0504 | [18] 0.0301 | [19] -0.0361 | [20] -0.0116

COc1ccc2nc([S+]([O-])Cc3ncc(C)c(OC)c3C)[nH]c2c1 (centres undefined)
inactive: [9] 0.0555 | [10] 0.0372 | [11] -0.0266 | [12] 0.0199 | [13] -0.0106 | [14] 0.0522 | [15] -0.0439 | [16] 0.0389 | [17] -0.0449 | [18] 0.0231 | [19] -0.03 | [20] -0.014

Cc1c(OCC(F)(F)F)ccnc1C[S+]([O-])c1nc2ccccc2[nH]1 (centres undefined)
inactive: [9] 0.0918 | [10] 0.101 | [1] 0.136 | [2] 0.0633 | [5] 0.166 | [6] 0.0843 | [11] 0.0516 | [12] 0.0264 | [13] 0.0709 | [14] 0.0884 | [3] 0.133 | [4] 0.126 | [7] 0.122 | [8] 0.0984 | [15] 0.0259 | [16] 0.0107 | [17] -0.0254 | [18] 0.0817 | [20] 0.0393
active: [19] -0.241

COC(=O)C[C@H]1C(C)(C)[C@@H](OC(C)=O)[C@@H]2CC3C4CC(=O)O[C@@H](c5ccoc5)[C@]4(C)CCC3[C@@]1(C)C2=O (some centres undefined)
inactive: [1] 0.0705 | [2] 0.0161 | [3] 0.14 | [4] 0.112
